According to PubChem BioAssay (Tox21):
Records with an inconclusive call do not appear. Activity calls are given as the source filed them. Unless noted, calls come from the whole dose curve; as a rule, active = well fitted curve in the direction sought with a large enough effect in the repeat runs; inconclusive = weak or mixed curves; inactive = no such curve, though single readings can be large; an effect the other way counts as inactive or inconclusive.

Legend:
[1] = qHTS assay to identify small molecule agonists of H2AX (AID 1224845; active = well fitted activation curve with a large enough effect in the signal ratio in the repeat runs, not every such curve was filed as active; the % refers to the signal ratio; note: potency is the fitted concentration of half-maximal effect)
Method in brief: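 Wild-type CHO-K1 cells plated overnight, then exposed 3 hr at 37C to compounds at 15 concentrations (0.76% DMSO). Lysed, then HTRF anti-pH2AX(S139)-cryptate/anti-H2AX-d2 detection after 24 hr at room temperature; emissions 665 and 620 nm.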

[2] = qHTS assay to identify small molecule agonists of H2AX - cell viability counter screen (AID 1224847; calls by dose curve; note: nearly all actives have a fitted effect of over 30% in size; note: potency is the fitted concentration of half-maximal effect; for activity change, negative = cytotoxicity: top concentration of the series differs between compounds)
Method in brief: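 We seed wild-type CHO-K1 cells overnight, treat them for 3 hr at 37C with compounds in 15-concentration series, and quantify remaining viability by CellTiter-Glo luminescence.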

[3] = qHTS assay to identify small molecule antagonists of the estrogen related receptor (ERR) signaling pathway from Tox21 library (AID 1224848); note: nearly all actives have a fitted effect of over 50% in size; note: potency is the fitted concentration of half-maximal effect
Method in brief: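 Cells: ERR line, 2,000/well; 6 h preincubation 37 C/5% CO2. Cpd in DMSO via pin tool; 18 h, 37 C. ONE-Glo, 30 min RT, luminescence.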

[4] = qHTS assay to identify small molecule agonists of the estrogen related receptor (ERR) signaling pathway from Tox21 library (AID 1224849; calls by dose curve; note: nearly all actives have a fitted effect of over 15% in size); conditions: ERR reporter cell line, ONE-Glo luciferase, 18 h; at 92.4 µM (top of the series) unless noted
Method in brief: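 Six hours post-seeding at 37 C/5% CO2, ERR cells receive DMSO-solubilised compounds; after 18 h at 37 C, ONE-Glo reagent is applied and luminescence recorded.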

[5] = qHTS RealTime-Glo MT Cell Viability Assay in HEK293 cells - 32 hour (AID 1224868); note: nearly all actives have a fitted effect of over 50% in size; note: potency is the fitted concentration of half-maximal effect; for activity change, negative = cytotoxic: top concentration of the series differs between compounds
Method in brief: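 Reads taken at 0, 8, 16, 24, 32 and 40 h from the same wells. HEK293 cells (600/well) carried RealTime-Glo reagents from seeding, with compound added after a 5 h settle at 37 C.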

[6] = A CellTox Green Cytotoxicity Assay to monitor cytotoxicity in HEK293 cells - 0 hour (AID 1224869); note: nearly all actives have a fitted effect of over 50% in size
Method in brief: (§1)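 Seeding of HEK293 cells together with cytotoxicity dye preceded a 5 h incubation at 37 C/5% CO2. Test compounds in DMSO were then added and fluorescence monitored across 40 h.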

[7] = qHTS RealTime-Glo MT Cell Viability Assay in HepG2 cells - 24 hour (AID 1224867); note: nearly all actives have a fitted effect of over 50% in size; note: potency is the fitted concentration of half-maximal effect
Method in brief: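 HepG2 suspension premixed with RealTime-Glo reagents is plated at 600 cells per well and left 5 h at 37 C/5% CO2. Compounds in DMSO then go in, and bioluminescence reflecting viable cell number is recorded over 40 h.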

[8] = qHTS RealTime-Glo MT Cell Viability Assay in HepG2 cells - 40 hour (AID 1224870); note: nearly all actives have a fitted effect of over 50% in size
Method in brief: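 HepG2 cells mixed with RealTime-Glo MT reagents (NanoLuc plus cell-permeant prosubstrate) were seeded at 600 cells/well, incubated 5 h at 37 C/5% CO2, then pinned with compounds in DMSO; nonlytic luminescence tracked viability during 40 h treatment.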

[9] = A CellTox Green Cytotoxicity Assay to monitor cytotoxicity in HEK293 cells - 40 hour (AID 1224871); note: nearly all actives have a fitted effect of over 45% in size
Method in brief: as §1

[10] = qHTS assay to identify small molecule agonists of the hypoxia (HIF-1) signaling pathway (AID 1224846; active = well fitted activation curve with a large enough effect in the signal ratio in the repeat runs, not every such curve was filed as active; the % refers to the signal ratio)
Method in brief: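 Hypoxia-pathway activation was scored as increased beta-lactamase from an HRE-controlled reporter in ME-180 cells; plated at 2,000 cells per well with 0.5% dialyzed FBS, they were exposed 17 hrs to compounds and then given CCF4-AM.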
% is set by controls: 0 for no effect and ±100 for the full control effect.

OCc1cc(C(O)CNCCCCCCOCCCCc2ccccc2)ccc1O (centres undefined)
inactive: Potency [1] | Potency [2] | activity change, positive = activation [4] -29.9% [at 42.5 µM] | Potency [6]
active: Potency [3] 21.1 µM | Potency [5] 21.3 µM

C/C=C(/C(=C/C)c1ccc(OC(C)=O)cc1)c1ccc(OC(C)=O)cc1
inactive: Potency [1] | Potency [2] | Potency [7] | Potency [5] | Potency [6] | Potency [8] | Potency [9]

CN(C)c1ccc(/C=C/c2ccc([N+](=O)[O-])cc2)cc1
inactive: activation (H2AX phosphorylation) [1] -1.3% [at 14 µM] | activity change, negative = cytotoxicity [2] -2.45% [at 14 µM] | activity change, negative = cytotoxicity [7] -7.57% [at 6.97 µM] | activity change, negative = cytotoxic [5] -5.7% [at 6.97 µM] | activity change, negative = cytotoxic [8] -1.99% [at 6.97 µM]

C=CC1CC2C=CC1C2 (centres undefined)
inactive: Potency [1] | Potency [2] | Potency [7] | Potency [5] | Potency [6] | Potency [8] | Potency [9]

Nc1cccc([N+](=O)[O-])c1
inactive: Potency [1] | Potency [2] | Potency [3] | activity change, positive = activation [4] -5.85% | Potency [7] | Potency [5] | Potency [6] | Potency [9]

CCN(CC)CCOC(=O)C(Cc1cccc2ccccc12)CC1CCCO1 (centres undefined)
inactive: Potency [1] | Potency [2] | Potency [6] | Potency [8]

C=CC(=O)OCCOCCOC(=O)C=C
inactive: Potency [3] | Potency [6]
active: Potency [1] 56.9 µM | activity change, positive = activation [4] -74.8% | Potency [5] 34.8 µM

CC(=O)c1ccc2c(c1)N(CCCN(C)C)c1ccccc1S2
inactive: Potency [1] | Potency [2] | Potency [6] | Potency [9]

CCOC(=O)NCCOc1ccc(Oc2ccccc2)cc1
inactive: Potency [1] | activity change, positive = activation [4] -42.2% | Potency [7] | Potency [6] | Potency [8] | Potency [9]
active: Potency [3] 19.3 µM | Potency [5] 21.9 µM

Brc1c2ccccc2cc2ccccc12
inactive: Potency [1] | Potency [6] | Potency [8] | Potency [9]

C=C1C(=C/C=C2\CCC[C@]3(C)[C@@H]([C@H](C)/C=C/[C@@H](O)C4CC4)CC[C@@H]23)C[C@@H](O)C[C@@H]1O
inactive: Potency [1] | activity change, positive = activation [4] -57.7% [at 42.5 µM] | Potency [7] | Potency [6] | Potency [8]
active: Potency [3] 13.3 µM | Potency [5] 16.9 µM

COCC(C)OC(C)=O (centres undefined)
inactive: Potency [1] | Potency [2] | Potency [5] | Potency [6] | Potency [8] | Potency [9]

Nc1cc(C(=O)O)c(O)c(S(=O)(=O)O)c1
inactive: Potency [10] | Potency [2] | Potency [3] | activity change, positive = activation [4] 7.51% | Potency [7] | Potency [5] | Potency [6] | Potency [8] | Potency [9]

CCOCC(O)COc1ccc(NC(=O)CC[S+](C)C)cc1 (centres undefined)
inactive: Potency [1] | Potency [2] | Potency [5] | Potency [6] | Potency [8] | Potency [9]

CCCNCC(O)COc1ccccc1C(=O)CCc1ccccc1 (centres undefined)
active: Potency [5] 2.39 µM
inactive: Potency [1] | Potency [7] | Potency [6] | Potency [8] | Potency [9]

CCCCCCc1ccc(-c2ccc(C#N)cc2)cc1
inactive: Potency [1] | Potency [3] | activity change, positive = activation [4] 1.68% | Potency [7] | Potency [5] | Potency [6] | Potency [8] | Potency [9]

O=C1C(O)=C(O)C(=O)C(O)=C1O
inactive: Potency [1] | Potency [2] | Potency [5] | Potency [6] | Potency [8] | Potency [9]

O=C(O)C1(C(=O)O)CCC1.[NH2-].[NH2-].[Pt+2]
inactive: Potency [1] | Potency [2] | Potency [7] | Potency [6] | Potency [9]

CN(C)CCN(Cc1ccsc1)c1ccccn1
inactive: Potency [1] | Potency [2] | Potency [5] | Potency [6] | Potency [8] | Potency [9]

CCOc1ccc(N)c([N+](=O)[O-])c1
inactive: Potency [10] | Potency [2] | Potency [3] | activity change, positive = activation [4] -0.453% | Potency [7] | Potency [6] | Potency [8] | Potency [9]

CNCCCN1c2ccccc2CCc2ccccc21
inactive: Potency [1] | Potency [2] | Potency [6]

C[C@H](CCC(=O)O)[C@H]1CC[C@H]2[C@@H]3CC[C@@H]4C[C@H](O)CC[C@]4(C)[C@H]3C[C@H](O)[C@]12C
inactive: Potency [1] | Potency [6] | Potency [8]

O=C(OCCc1ccccc1)c1ccccc1
inactive: Potency [1] | Potency [7] | Potency [5] | Potency [6] | Potency [8] | Potency [9]

CCCCCCCC#N
inactive: Potency [10] | Potency [2] | Potency [3] | activity change, positive = activation [4] 2.85% | Potency [7] | Potency [5] | Potency [6] | Potency [8] | Potency [9]

O=S(c1cc(Cl)cc(Cl)c1O)c1cc(Cl)cc(Cl)c1O
inactive: Potency [1] | Potency [3] | activity change, positive = activation [4] -6.01% [at 42.5 µM] | Potency [7] | Potency [6] | Potency [9]

C[N+](C)(C)CCOC(=O)CCC(=O)OCC[N+](C)(C)C
inactive: Potency [1] | Potency [2] | Potency [5] | Potency [6] | Potency [8] | Potency [9]

CCCCCCCCCCCCCCCCCCOS(=O)(=O)O
inactive: Potency [1] | activity change, positive = activation [4] -38.9% | Potency [7] | Potency [6] | Potency [8]

COC(=O)C1=C(C)NC(COC(N)=O)=C(C(=O)OC(C)C)C1c1cccc(Cl)c1Cl (centres undefined)
inactive: Potency [1] | activity change, positive = activation [4] -36.5% [at 42.5 µM] | Potency [6] | Potency [9]
active: Potency [3] 26.6 µM | Potency [7] 23.9 µM

C#C[C@]1(O)CC[C@H]2[C@@H]3CCc4cc(OC5CCCC5)ccc4[C@H]3CC[C@@]21C
active: Potency [2] 49.2 µM | Potency [5] 23.9 µM
inactive: Potency [1] | Potency [6] | Potency [8]
